Results reported in PubChem BioAssay AID2358 (The Scripps Research Institute Molecular Screening Center, 2010).
Among all 1,900 compounds or so, about 1,000 (53%) were called active. So high a share suggests a set chosen from earlier hits. Not all results are given here. A number with no mark means an inactive call.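 The calls were made as follows: active = mean PP1 inhibition above a set limit taken from the earlier primary screen (cut at about 15% in these data); inactive = the rest.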

Target: Serine/threonine-protein phosphatase PP1-alpha catalytic subunit (Homo sapiens) (UniProt P62136)
Assay: inhibition of human PP1-alpha enzyme activity – biochemical, fluorescence, OMFP substrate, triplicate, confirmation (AID 2358)
Settings: purified PP1alpha, at 6.7 µM, stronger effect = higher value

Sequence of Serine/threonine-protein phosphatase PP1-alpha catalytic subunit (Homo sapiens) (P62136 whole entry, looked up): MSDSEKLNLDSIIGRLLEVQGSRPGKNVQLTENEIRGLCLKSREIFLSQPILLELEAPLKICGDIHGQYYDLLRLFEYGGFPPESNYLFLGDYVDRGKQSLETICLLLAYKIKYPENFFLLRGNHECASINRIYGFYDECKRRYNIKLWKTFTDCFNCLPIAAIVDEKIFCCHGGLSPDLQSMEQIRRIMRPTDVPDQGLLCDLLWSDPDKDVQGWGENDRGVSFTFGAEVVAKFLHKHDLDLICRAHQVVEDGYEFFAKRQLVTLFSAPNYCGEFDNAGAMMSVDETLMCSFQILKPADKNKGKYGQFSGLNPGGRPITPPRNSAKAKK

SMILES	inhibition
CCOP(=O)(OCC)C(O)c1ccc(OC)cc1OC (stereo not drawn)	-5.49%
O=c1[nH]c(CN2CC=C(c3ccccc3)CC2)nc2scc(-c3cccs3)c12	19.9% (active)
O=C(O)c1ccccc1NC(=O)C1C2CCC(O2)C1C(=O)O (stereo not drawn)	13.2%
